The supplement of paper PMC11732987, “Enantioselective OTUD7B fragment discovery through chemoproteomics screening and high-throughput optimisation” (Communications Chemistry, 2025)

Tests used:
Experiment in all cases: log2 ratio of Biotin-Ahx-Ub-VS probe labelling (compound/DMSO); higher = less target engagement, active = hit call of the paper (q ≤ 0.05, log2 ratio ≤ -1)
Conditions in all cases: treatment time: 3 h
[1] = compound: CCC1N(CCc2sccc12)C(=O)CCl
Outline: (§1)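 Compound at 50 or 200 µM, or DMSO, was applied for 3 h in triplicate to HEK293T lysate (495 µg per sample, Tris/CHAPS/IGEPAL buffer with protease inhibitors), after which Biotin-Ahx-Ub-VS was added at 0.5 µM final for 1 h. The labelled DUBs were pulled down with NeutrAvidin, digested with LysC and trypsin, and run by diaPASEF LC-MS/MS. Ratios are averaged base-two logs of compound over DMSO from median-normalised label-free quantities by unpaired t-test, counting only proteins with at least 2 unique peptides.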

[2] = compound: CN1c2ccccc2C(CS1(=O)=O)NC(=O)CCl
Outline: as §1

[3] = compound: Cl.ClCC(=O)N1CCc2ncncc2C1
Outline: as §1

[4] = compound: Cl.Cn1ncc2C(CCCc12)NC(=O)CCl
Outline: as §1

[5] = compound: ClCC(=O)NC1CCOc2ccccc12
Outline: as §1

[6] = compound: ClCC(=O)NC1CCCc2ccccc12
Outline: (§2)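 These values are averaged ratios of compound to vehicle, tested by unpaired t-test. HEK293T lysate (495 µg per sample) was preincubated in triplicate with compound across a concentration series or vehicle for 3 h and then with Biotin-Ahx-Ub-VS at 0.5 µM final for 1 h. Deubiquitinases carrying the probe were NeutrAvidin-enriched, digested with LysC and trypsin, and measured by diaPASEF LC-MS/MS. Ratios are expressed as log2 from global-median-normalised Spectronaut label-free quantities, and only proteins with two or more unique peptides were included.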

[7] = compound: ClCC(=O)N[C@@H]1CCCc2ccccc12
Outline: as §2

[8] = compound: ClCC(=O)N[C@H]1CCCc2ccccc12
Outline: as §2

[9] = compound: CCC1N(CCc2cc(OC)c(Cl)cc12)C(=O)CCl
Outline: as §1

[10] = compound: CCCC1N(CCc2cc(OC)c(OC)cc12)C(=O)CCl
Outline: as §1

[11] = compound: CN(Cc1cccc(Br)c1)C(=O)CCl
Outline: as §1

[12] = compound: CN(Cc1cccc(OCc2ccccc2C)c1)C(=O)CCl
Outline: as §1

[13] = compound: CN(Cc1ccccc1)C(=O)CCl
Outline: as §1

[14] = compound: COc1ccc(CN(C)C(=O)CCl)cc1
Outline: as §1

[15] = compound: COc1cccc(CN(CCCc2ccccc2)C(=O)CCl)c1
Outline: as §1

[16] = compound: ClCC(=O)N1CCc2cc(Cl)c(Cl)cc2C1
Outline: as §1

[17] = compound: ClCC(=O)N1CCc2nc(ncc2C1)-c1ccccc1
Outline: as §1

[18] = compound: ClCC(=O)N1CCc2nocc2C1
Outline: as §1

[19] = compound: ClCC(=O)N1CCc2scc(Br)c2C1
Outline: as §1

[20] = compound: ClCC(=O)NC(C1CCCC1)c1cccs1
Outline: as §1

Measured: log2 ratio of Biotin-Ahx-Ub-VS probe labelling

OTUD7B (UniProt Q6GQQ9)
Chain of UniProt Q6GQQ9 (Q6GQQ9 whole entry): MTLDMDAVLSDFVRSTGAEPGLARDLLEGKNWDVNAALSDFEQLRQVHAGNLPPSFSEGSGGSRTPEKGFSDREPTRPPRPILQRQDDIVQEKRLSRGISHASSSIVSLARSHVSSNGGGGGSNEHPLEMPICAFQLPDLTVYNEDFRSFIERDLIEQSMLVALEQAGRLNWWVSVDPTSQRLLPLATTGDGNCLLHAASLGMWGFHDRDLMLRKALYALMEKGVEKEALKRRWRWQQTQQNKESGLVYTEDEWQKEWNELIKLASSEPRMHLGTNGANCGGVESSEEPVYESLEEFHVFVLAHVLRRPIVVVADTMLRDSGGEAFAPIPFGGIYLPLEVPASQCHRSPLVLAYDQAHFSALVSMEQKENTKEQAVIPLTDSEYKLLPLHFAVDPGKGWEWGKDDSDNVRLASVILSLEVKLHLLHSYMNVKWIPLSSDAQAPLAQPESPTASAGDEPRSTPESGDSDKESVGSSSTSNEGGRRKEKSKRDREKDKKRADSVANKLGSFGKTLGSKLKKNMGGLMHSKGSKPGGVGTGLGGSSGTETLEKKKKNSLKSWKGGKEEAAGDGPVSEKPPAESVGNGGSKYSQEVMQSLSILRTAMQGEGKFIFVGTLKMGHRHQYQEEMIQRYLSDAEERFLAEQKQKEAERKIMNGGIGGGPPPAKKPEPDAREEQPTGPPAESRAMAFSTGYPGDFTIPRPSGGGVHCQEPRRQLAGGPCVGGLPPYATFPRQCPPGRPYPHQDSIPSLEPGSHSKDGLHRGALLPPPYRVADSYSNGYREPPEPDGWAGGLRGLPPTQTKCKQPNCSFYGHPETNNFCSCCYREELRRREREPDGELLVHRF
active: [2]; compound concentration: 50uM -1.97 | [2]; compound concentration: 200uM -4.51 | [3]; compound concentration: 200uM -1.65 | [4]; compound concentration: 50uM -4.9 | [4]; compound concentration: 200uM -5.48 | [5]; compound concentration: 50uM -2.66 | [5]; compound concentration: 200uM -4.52 | [6]; compound concentration: 12.5uM -1.66 | [6]; compound concentration: 25uM -2.4 | [6]; compound concentration: 50uM -3.12 | [6]; compound concentration: 100uM -3.17 | [6]; compound concentration: 200uM -3.5 | [7]; compound concentration: 50uM -1.03 | [7]; compound concentration: 100uM -1.55 | [7]; compound concentration: 200uM -2.65 | [8]; compound concentration: 6.25uM -1.39 | [8]; compound concentration: 12.5uM -2.2 | [8]; compound concentration: 25uM -3.03 | [8]; compound concentration: 50uM -3.18 | [8]; compound concentration: 100uM -3.43 | [8]; compound concentration: 200uM -3.45 | [11]; compound concentration: 200uM -1.07 | [12]; compound concentration: 200uM -2.2 | [13]; compound concentration: 200uM -1.45 | [16]; compound concentration: 200uM -1.67 | [17]; compound concentration: 200uM -1.67 | [18]; compound concentration: 50uM -1.21 | [18]; compound concentration: 200uM -3.03 | [19]; compound concentration: 200uM -2.61 | [20]; compound concentration: 200uM -2.95
inactive: [1]; compound concentration: 50uM -0.4 | [1]; compound concentration: 200uM -0.926 | [3]; compound concentration: 50uM -0.537 | [6]; compound concentration: 0.78uM -0.175 | [6]; compound concentration: 1.56uM -0.207 | [6]; compound concentration: 3.13uM -0.537 | [6]; compound concentration: 6.25uM -0.893 | [7]; compound concentration: 0.78uM -0.133 | [7]; compound concentration: 1.56uM -0.0966 | [7]; compound concentration: 3.13uM -0.116 | [7]; compound concentration: 6.25uM -0.27 | [7]; compound concentration: 12.5uM -0.226 | [7]; compound concentration: 25uM -0.495 | [8]; compound concentration: 0.78uM -0.224 | [8]; compound concentration: 1.56uM -0.562 | [8]; compound concentration: 3.13uM -0.851 | [9]; compound concentration: 50uM -0.0276 | [9]; compound concentration: 200uM -0.501 | [10]; compound concentration: 50uM -0.433 | [10]; compound concentration: 200uM -0.824 | [11]; compound concentration: 50uM -0.428 | [12]; compound concentration: 50uM -0.878 | [13]; compound concentration: 50uM -0.664 | [14]; compound concentration: 50uM -0.435 | [14]; compound concentration: 200uM -0.811 | [15]; compound concentration: 50uM -0.145 | [15]; compound concentration: 200uM -0.385 | [16]; compound concentration: 50uM -0.244 | [17]; compound concentration: 50uM -0.213 | [19]; compound concentration: 50uM -0.654 | [20]; compound concentration: 50uM -0.987

USP10 (UniProt Q14694)
Chain of UniProt Q14694 (Q14694 whole entry): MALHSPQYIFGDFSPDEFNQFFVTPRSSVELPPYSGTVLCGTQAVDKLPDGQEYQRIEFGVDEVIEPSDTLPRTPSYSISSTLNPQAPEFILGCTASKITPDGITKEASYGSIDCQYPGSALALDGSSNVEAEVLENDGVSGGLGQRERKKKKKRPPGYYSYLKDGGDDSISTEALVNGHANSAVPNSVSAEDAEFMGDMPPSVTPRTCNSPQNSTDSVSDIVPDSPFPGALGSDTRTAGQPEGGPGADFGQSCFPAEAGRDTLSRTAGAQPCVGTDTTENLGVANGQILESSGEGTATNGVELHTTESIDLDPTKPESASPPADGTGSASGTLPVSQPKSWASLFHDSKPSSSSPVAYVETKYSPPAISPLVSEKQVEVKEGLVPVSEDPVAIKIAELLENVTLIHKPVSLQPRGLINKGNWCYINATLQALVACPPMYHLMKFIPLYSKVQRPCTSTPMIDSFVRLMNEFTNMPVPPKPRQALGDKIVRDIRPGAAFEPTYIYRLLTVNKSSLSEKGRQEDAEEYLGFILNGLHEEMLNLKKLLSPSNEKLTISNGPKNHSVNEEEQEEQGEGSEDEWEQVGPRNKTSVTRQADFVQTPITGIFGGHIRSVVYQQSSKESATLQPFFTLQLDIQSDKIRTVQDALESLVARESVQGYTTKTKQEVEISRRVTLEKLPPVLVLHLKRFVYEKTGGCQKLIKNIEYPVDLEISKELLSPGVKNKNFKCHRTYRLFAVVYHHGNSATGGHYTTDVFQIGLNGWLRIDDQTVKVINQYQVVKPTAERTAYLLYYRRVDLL
inactive: [1]; compound concentration: 50uM -0.19 | [1]; compound concentration: 200uM -0.0252 | [2]; compound concentration: 50uM -0.181 | [2]; compound concentration: 200uM -0.0808 | [3]; compound concentration: 50uM -0.0803 | [3]; compound concentration: 200uM -0.275 | [4]; compound concentration: 50uM -0.122 | [4]; compound concentration: 200uM 0.147 | [5]; compound concentration: 50uM 0.0122 | [5]; compound concentration: 200uM 0.0383 | [6]; compound concentration: 0.78uM -0.0342 | [6]; compound concentration: 1.56uM -0.0587 | [6]; compound concentration: 3.13uM -0.0649 | [6]; compound concentration: 6.25uM -0.0649 | [6]; compound concentration: 12.5uM -0.132 | [6]; compound concentration: 25uM -0.0689 | [6]; compound concentration: 50uM -0.0491 | [6]; compound concentration: 100uM -0.183 | [6]; compound concentration: 200uM -0.0607 | [7]; compound concentration: 0.78uM -0.0933 | [7]; compound concentration: 1.56uM -0.139 | [7]; compound concentration: 3.13uM -0.0782 | [7]; compound concentration: 6.25uM -0.0824 | [7]; compound concentration: 12.5uM -0.0687 | [7]; compound concentration: 25uM -0.0178 | [7]; compound concentration: 50uM 0.00497 | [7]; compound concentration: 100uM -0.08 | [7]; compound concentration: 200uM -0.0678 | [8]; compound concentration: 0.78uM -0.0203 | [8]; compound concentration: 1.56uM -0.0495 | [8]; compound concentration: 3.13uM -0.0618 | [8]; compound concentration: 6.25uM -0.0539 | [8]; compound concentration: 12.5uM 0.0103 | [8]; compound concentration: 25uM -0.0249 | [8]; compound concentration: 50uM -0.0723 | [8]; compound concentration: 100uM 0.0262 | [8]; compound concentration: 200uM -0.109 | [9]; compound concentration: 50uM -0.0451 | [9]; compound concentration: 200uM -0.029 | [10]; compound concentration: 50uM -0.317 | [10]; compound concentration: 200uM -0.194 | [11]; compound concentration: 50uM -0.146 | [11]; compound concentration: 200uM -0.153 | [13]; compound concentration: 50uM -0.177 | [13]; compound concentration: 200uM 0.0371 | [14]; compound concentration: 50uM -0.151 | [14]; compound concentration: 200uM -0.0732 | [15]; compound concentration: 50uM -0.12 | [15]; compound concentration: 200uM 0.0548 | [16]; compound concentration: 50uM -0.188 | [16]; compound concentration: 200uM -0.0346 | [17]; compound concentration: 50uM -0.0484 | [17]; compound concentration: 200uM -0.151 | [18]; compound concentration: 50uM -0.2 | [18]; compound concentration: 200uM -0.136 | [19]; compound concentration: 50uM -0.066 | [19]; compound concentration: 200uM 0.0425 | [20]; compound concentration: 50uM -0.148 | [20]; compound concentration: 200uM 0.0706

USP25 (UniProt Q9UHP3)
Chain of UniProt Q9UHP3 (Q9UHP3 whole entry): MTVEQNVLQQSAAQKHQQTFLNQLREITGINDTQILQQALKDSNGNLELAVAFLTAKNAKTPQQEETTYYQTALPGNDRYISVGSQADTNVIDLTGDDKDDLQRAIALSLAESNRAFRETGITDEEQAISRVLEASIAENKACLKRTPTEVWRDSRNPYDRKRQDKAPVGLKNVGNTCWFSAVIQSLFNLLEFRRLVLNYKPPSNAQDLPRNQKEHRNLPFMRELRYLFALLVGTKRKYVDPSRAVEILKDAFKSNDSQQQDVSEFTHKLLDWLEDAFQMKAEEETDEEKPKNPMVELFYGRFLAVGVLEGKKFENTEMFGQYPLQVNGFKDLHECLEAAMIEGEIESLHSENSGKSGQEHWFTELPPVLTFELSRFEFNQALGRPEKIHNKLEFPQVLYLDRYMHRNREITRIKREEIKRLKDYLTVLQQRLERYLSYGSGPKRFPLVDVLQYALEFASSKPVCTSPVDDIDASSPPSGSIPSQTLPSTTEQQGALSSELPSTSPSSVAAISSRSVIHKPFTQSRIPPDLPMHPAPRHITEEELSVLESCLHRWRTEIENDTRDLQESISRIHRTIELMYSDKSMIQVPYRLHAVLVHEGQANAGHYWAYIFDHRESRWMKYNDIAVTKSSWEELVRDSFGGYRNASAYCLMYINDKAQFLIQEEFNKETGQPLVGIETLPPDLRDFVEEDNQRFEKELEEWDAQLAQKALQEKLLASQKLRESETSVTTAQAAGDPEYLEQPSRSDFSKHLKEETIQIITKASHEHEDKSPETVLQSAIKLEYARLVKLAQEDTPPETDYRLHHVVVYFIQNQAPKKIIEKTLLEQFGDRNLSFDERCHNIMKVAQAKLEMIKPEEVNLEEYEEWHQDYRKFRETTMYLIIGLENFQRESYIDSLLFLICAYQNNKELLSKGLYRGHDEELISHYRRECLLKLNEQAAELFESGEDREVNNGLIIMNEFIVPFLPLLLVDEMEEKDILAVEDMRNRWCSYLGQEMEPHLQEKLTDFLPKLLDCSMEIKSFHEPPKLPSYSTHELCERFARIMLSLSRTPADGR
active: [1]; compound concentration: 200uM -1.92 | [3]; compound concentration: 200uM -2.93 | [9]; compound concentration: 200uM -1.2 | [11]; compound concentration: 200uM -1.46
inactive: [1]; compound concentration: 50uM 0.366 | [2]; compound concentration: 50uM -0.365 | [2]; compound concentration: 200uM -0.0888 | [3]; compound concentration: 50uM -0.861 | [4]; compound concentration: 50uM 0.177 | [4]; compound concentration: 200uM -0.552 | [5]; compound concentration: 50uM 0.145 | [5]; compound concentration: 200uM -0.0181 | [6]; compound concentration: 0.78uM -0.139 | [6]; compound concentration: 1.56uM -0.159 | [6]; compound concentration: 3.13uM -0.428 | [6]; compound concentration: 6.25uM -0.379 | [6]; compound concentration: 12.5uM -0.358 | [6]; compound concentration: 25uM -0.339 | [6]; compound concentration: 50uM -0.0397 | [6]; compound concentration: 100uM -0.3 | [6]; compound concentration: 200uM -0.848 | [7]; compound concentration: 0.78uM -0.531 | [7]; compound concentration: 1.56uM -0.227 | [7]; compound concentration: 3.13uM -0.277 | [7]; compound concentration: 6.25uM -0.312 | [7]; compound concentration: 12.5uM -0.223 | [7]; compound concentration: 25uM -0.606 | [7]; compound concentration: 50uM -0.594 | [7]; compound concentration: 100uM -0.346 | [7]; compound concentration: 200uM -0.308 | [8]; compound concentration: 0.78uM -0.226 | [8]; compound concentration: 1.56uM -0.458 | [8]; compound concentration: 3.13uM -0.0391 | [8]; compound concentration: 6.25uM -0.447 | [8]; compound concentration: 12.5uM -0.421 | [8]; compound concentration: 25uM -0.293 | [8]; compound concentration: 50uM -0.255 | [8]; compound concentration: 100uM -0.504 | [8]; compound concentration: 200uM -0.644 | [9]; compound concentration: 50uM -0.56 | [10]; compound concentration: 50uM -0.02 | [10]; compound concentration: 200uM 0.295 | [11]; compound concentration: 50uM 0.514 | [13]; compound concentration: 50uM -0.138 | [13]; compound concentration: 200uM -0.338 | [14]; compound concentration: 50uM -0.545 | [14]; compound concentration: 200uM -0.345 | [15]; compound concentration: 50uM 0.265 | [15]; compound concentration: 200uM -0.358 | [16]; compound concentration: 50uM 0.409 | [16]; compound concentration: 200uM -0.517 | [17]; compound concentration: 50uM -0.562 | [17]; compound concentration: 200uM 0.332 | [18]; compound concentration: 50uM -0.946 | [18]; compound concentration: 200uM -0.711 | [19]; compound concentration: 50uM 0.621 | [19]; compound concentration: 200uM -0.242 | [20]; compound concentration: 50uM -0.129 | [20]; compound concentration: 200uM -0.557
